Data from PubChem BioAssay (Tox21).
Records with an inconclusive call do not appear. Calls of active or inactive are those of the source. Unless noted, calls come from the whole dose curve; as a rule, active = well fitted curve in the direction sought with a large enough effect in the repeat runs; inconclusive = weak or mixed curves; inactive = no such curve, though single readings can be large; an effect the other way counts as inactive or inconclusive.

Legend:
[1] = qHTS assay for small molecule agonists of the p53 signaling pathway (AID 651631; calls by dose curve; note: nearly all actives have a fitted effect of over 15% in size)
In short: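 HCT-116 p53RE-bla reporter line, 16 h compound treatment at 37 °C, then fluorescence after 2 h with B/G FRET substrate.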

[2] = qHTS assay for small molecules that induce genotoxicity in human embryonic kidney cells expressing luciferase-tagged ATAD5 (AID 651632); note: nearly all actives have a fitted effect of over 15% in size
In short: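 Luminescence read-out: after 16 hr compound exposure at 37C, ATAD5-luciferase HEK293T cells received Amplite, 30 min RT, then CCD imaging. A rise in signal marks genotoxic stress.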

[3] = qHTS assay for small molecule agonists of the p53 signaling pathway - cell viability (AID 651633; calls by dose curve;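 note: p53RE-bla HCT reporter cells with a stable beta-lactamase p53 reporter; series mostly up to about 83 µM; nearly all actives have a fitted effect of over 30% in size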)
In short: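 Viability counter-read: CellTiter-Glo luminescence (30 min, room temperature) in the same p53RE-bla plates. These plates had been exposed to compounds for 16 h at 37 C.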

[4] = qHTS assay for small molecules that induce genotoxicity in human embryonic kidney cells expressing luciferase-tagged ATAD5 - cell viability (AID 651634; calls by dose curve; note: nearly all actives have a fitted effect of over 25% in size)
In short: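 HEK293T ATAD5-luc cells, 2,000/well; compound 15.5 hr, 37C/5% CO2; CellTiter-Fluor 30 min, 37C; fluorescence read.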

[5] = qHTS assay to test for compound auto fluorescence at 590 nm (red) in HepG2 cells (AID 720674)
In short: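 Red autofluorescence (Ex/Em 540/590 nm, Rose Bengal sodium equivalents) was measured in HepG2 cells, 2,000 per well in MEM plus 10% FBS, plated overnight at 37 C. Readings were taken 1 hr after adding 23 nL compound or DMSO, at 37 C and 5% CO2.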

[6] = qHTS assay to test for compound auto fluorescence at 535 nm (green) in HepG2 cells (AID 720675)
[7] = qHTS assay to test for compound auto fluorescence at 460 nm (blue) in HEK293 cells (AID 720678)
In short: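 HEK293, 2,000 cells/well, 10% dialyzed FBS; attach 4-5 hr 37C; pin compound or DMSO; o/n 37C/5% CO2; fluorescence 405/460 nm; triamterene-equivalent units.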

[8] = qHTS assay to test for compound auto fluorescence at 590 nm (red) in HEK293 cells (AID 720679)
In short: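 Intensity at 540nm excitation and 590nm emission is reported as Rose Bengal sodium-equivalent autofluorescence. Measurements followed overnight exposure (37C, 5% CO2) of HEK293 cells, 2,000 per well, to 23 nL compound.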

[9] = qHTS assay to test for compound auto fluorescence at 535 nm (green) in HEK293 cells (AID 720680)
[10] = qHTS assay to test for compound auto fluorescence at 460 nm (blue) in HEK293 cell free culture (AID 720681)
In short: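 Blue fluorescence (Ex 405/Em 460 nm, triamterene-equivalent) was read immediately after pin transfer of compound or DMSO into medium (DMEM, 10% FBS) without cells.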

[11] = qHTS assay to test for compound auto fluorescence at 535 nm (green) in HEK293 cell free culture (AID 720682)
In short: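 Steps: dispense DMEM/10% FBS into empty wells; pin in compound or DMSO; measure fluorescence at 485/535 nm. Values are fluorescein equivalents.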

[12] = qHTS assay to test for compound auto fluorescence at 590 nm (red) in HEK293 cell free culture (AID 720683)
In short: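 Red-channel autofluorescence of compounds in culture medium (DMEM, 10% FBS), no cells, measured at 540/590 nm. Rose Bengal sodium is the reference fluorophore for equivalence.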

[13] = qHTS assay to test for compound auto fluorescence at 590 nm (red) in HepG2 cell free culture (AID 720684)
In short: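 Cell-free; medium MEM + 10% FBS; compound or DMSO added by pintool; read Ex 540/Em 590 nm; Rose Bengal sodium as red reference fluorophore.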

[14] = qHTS assay to test for compound auto fluorescence at 460 nm (blue) in HepG2 cell free culture (AID 720685)
In short: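 Cell-free plates of MEM plus 10% FBS received 23 nL compound or DMSO vehicle; blue-channel (405/460 nm) intensity scored against triamterene as reference fluorophore.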

[15] = qHTS assay to test for compound auto fluorescence at 535 nm (green) in HepG2 cell free culture (AID 720686)
[16] = qHTS assay to test for compound auto fluorescence at 460 nm (blue) in HepG2 cells (AID 720687)
In short: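 Blue-channel autofluorescence (Ex/Em 405/460 nm, triamterene-equivalent) was measured after 1 hr compound exposure at 37 C, 5% CO2. Cells were HepG2, plated overnight at 37 C in MEM plus 10% FBS.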

[17] = molecular target: Glucocorticoid receptor (Homo sapiens) (UniProt P04150); assay: qHTS assay to identify small molecule agonists of the glucocorticoid receptor (GR) signaling pathway (AID 720691; active = well fitted activation curve with a large enough effect in the signal ratio in the repeat runs, not every such curve was filed as active; the % refers to the signal ratio)
Chain of Glucocorticoid receptor (Homo sapiens) (P04150 whole entry, looked up): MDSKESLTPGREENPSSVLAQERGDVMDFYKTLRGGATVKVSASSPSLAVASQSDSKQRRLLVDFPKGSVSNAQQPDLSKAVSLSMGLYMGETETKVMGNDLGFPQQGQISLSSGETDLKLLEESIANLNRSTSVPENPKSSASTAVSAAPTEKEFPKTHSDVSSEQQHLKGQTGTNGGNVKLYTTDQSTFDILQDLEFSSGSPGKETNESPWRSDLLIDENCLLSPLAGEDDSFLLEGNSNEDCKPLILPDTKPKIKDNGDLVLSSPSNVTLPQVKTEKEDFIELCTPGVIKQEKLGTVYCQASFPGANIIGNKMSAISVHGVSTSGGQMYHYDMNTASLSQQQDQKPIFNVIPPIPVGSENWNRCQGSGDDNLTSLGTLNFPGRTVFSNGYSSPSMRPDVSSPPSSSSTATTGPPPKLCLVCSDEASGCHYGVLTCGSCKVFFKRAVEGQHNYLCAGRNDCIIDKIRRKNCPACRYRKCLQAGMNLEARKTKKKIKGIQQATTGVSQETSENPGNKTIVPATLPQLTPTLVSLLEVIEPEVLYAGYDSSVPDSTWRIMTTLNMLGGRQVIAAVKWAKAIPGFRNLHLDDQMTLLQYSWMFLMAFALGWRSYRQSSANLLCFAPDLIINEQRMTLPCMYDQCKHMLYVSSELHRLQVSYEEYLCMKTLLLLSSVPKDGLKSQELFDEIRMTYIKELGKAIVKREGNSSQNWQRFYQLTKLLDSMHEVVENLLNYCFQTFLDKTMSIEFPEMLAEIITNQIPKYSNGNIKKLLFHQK
In short: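 HeLa GR-bla reporter line; cells pre-incubated 4 h, compound in DMSO 18 h at 37 C; LiveBLAzer B/G FRET substrate 2 h RT; fluorescence intensity read-out.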

[18] = qHTS assay for small molecule disruptors of the mitochondrial membrane potential - cell viability (AID 720634; calls by dose curve;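 note: human HepG2 liver cancer cells; series mostly up to about 83 µM; nearly all actives have a fitted effect of over 20% in size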)
In short: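 Luminescence from CellTiter-Glo (ATP content) gave viability in HepG2 cells, read in the same wells as the MMP dye assay after 1 hr compound exposure at 37 C.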

[19] = molecular target: Glucocorticoid receptor (Homo sapiens) (UniProt P04150); assay: qHTS assay to identify small molecule antagonists of the glucocorticoid receptor (GR) signaling pathway (AID 720692; active = well fitted inhibition curve with a large enough effect in the signal ratio in the repeat runs, not every such curve was filed as active; the % refers to the signal ratio)
In short: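 Read-out: beta-lactamase FRET substrate fluorescence, 2 h at room temperature, in HeLa cells stably carrying a GRE-driven bla reporter. Compounds were co-incubated with 5 nM dexamethasone agonist (final) for 18 h at 37 C.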

[20] = qHTS assay for small molecule disruptors of the mitochondrial membrane potential (AID 720635)
In short: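 Mitochondrial membrane potential tracked with Mito-MPS dye, red aggregates (ex 540/em 590 nm) against green monomers (ex 490/em 535 nm). Compound treatment 1 hr at 37C, dye 30 min in HepG2.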

Measured: Potency

CN(C)CC/C=C1/c2ccccc2COc2ccc(CC(=O)O)cc21
not listed: [18] | [19] | [20]
inactive: all other assays above

CCCCCCCCCOC(=O)CCCCC(=O)OCCCCCCC
not listed: [16] | [20]
inactive: all other assays above

C=CCCCCCCCC
not listed: [14] | [20]
inactive: all other assays above

O=C(O)c1cc2ccccc2nc1C(=O)O
not listed: [19] | [20]
inactive: all other assays above

CC(=O)CC(=O)Nc1ccc(C)cc1C
not listed: [19] | [20]
inactive: all other assays above

C=C(C)[C@@H]1CC=C(C)CC1
not listed: [17] | [18] | [19] | [20]
inactive: all other assays above

CCCCOCC(C)O (stereo not given)
not listed: [10] | [16] | [20]
inactive: all other assays above

CC/C=C\CCOC(=O)c1ccccc1O
not listed: [10] | [14] | [20]
inactive: all other assays above

CCOCCOCC
not listed: [20]
inactive: all other assays above

CC(=O)C1C(=O)C=C(C)OC1=O (stereo not given)
not listed: [20]
inactive: all other assays above

C=C(C)c1cccc(C(C)(C)N=C=O)c1
not listed: [16] | [19] | [20]
inactive: all other assays above

CCCCOC(=O)[C@H](C)O
not listed: [20]
inactive: all other assays above

O=C1OCCO1
not listed: [18] | [19] | [20]
inactive: all other assays above

CC1=NN(c2ccc(S(=O)(=O)O)cc2)C(=O)C1
not listed: [2]
inactive: all other assays above

CC(C)OC(=O)OCOP(=O)(CO[C@H](C)Cn1cnc2c(N)ncnc21)OCOC(=O)OC(C)C
not listed: [2] | [16] | [17] | [19]
inactive: all other assays above
